The text below walks through data of PubChem BioAssay.

Values without a mark were called inactive.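 Rule for the calls, unless noted: active = RAM network inhibition above 8.4% in each of two replicates, 3 SD over the compound average; inconclusive = above 8.4% inhibition in only one replicate; inactive = 8.4% inhibition or less in each replicate.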

The first experiment is described as follows: RAM pathway blockade in budding yeast – dse1pr::URA3 reporter, 5-FOA selection, pilot screen (AID 869;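 active = inhibition over a set limit, the all-compound mean plus 3 SD, in both replicate runs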;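 note: 0% = DMSO wells with no growth and 100% = 10 µM 1-NA-PP1 with full growth; RAM network block rescues cells from 5-FOA so hits raise OD615 growth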). The following applies: S. cerevisiae dse1pr::URA3 5-FOA growth, OD615, 2 d; at 10 µM; stronger effect = higher value; strain carries analog-sensitive mutant Cbk1 kinase.
Consider `O=C(CSc1ccc2nnc(-c3ccc(F)cc3)n2n1)N1CCOCC1`, for which the inhibition – broadly, the change of the read-out against control, counted positive when it falls – was 0.08%.
The same measure, in the same setting: under `COC(=O)CN1C(=O)COc2ccc(Cl)cc21` stands 0.605%.
Same read-out and setting: to `CCOC(=O)C1CCCN(C(=O)Cn2sc3nc(C)cc(C)c3c2=O)C1` (stereo not given) belongs 1.51%; to `O=C(NCc1cccs1)c1cnc2sccn2c1=O`, 1.6%.
Still for that read-out and setting: under `COC(=O)c1cn(NC(=O)c2ccncc2)c(=O)c2ccccc12` stands 0.87%; under `Cc1ccccc1C(=O)Nc1ccccc1`, 0.28%; under `CC(Oc1ccccc1F)C(=O)NCCN1CCCCC1` (stereo not given), 0.865%.
Consider `O=C(Cn1cc2c(n1)CCCCC2)NC1CCCCCC1`, for which the inhibition is 0.43%.
As to `COc1ccccc1OCCC(=O)OCC(=O)NC(=O)NC(C)(C)C`, the inhibition was 2.56%.
Still for that read-out and setting: to `COc1ccc(OC)c(NC(=O)C2CCCN2C(=O)C2CCC(C)CC2)c1` (stereo not given) belongs 0.895%; to `Cc1ccc2oc(=O)c3cnn(CC(=O)NC4CCCCC4C)c3c2c1` (stereo not given), 1.73%; to `O=C(Nc1nc(-c2ccccn2)cs1)C1COc2ccccc2O1` (stereo not given), 0.255%.
Take `O=C(Nc1ccc(Cl)cc1)C1CC2CCCC(C1)C2=O` (stereo not given): the inhibition was 0.77%.
The same measure, in the same setting: to `O=C(NCc1ccc2c(c1)OCO2)c1cnc2n(c1=O)CCS2` belongs 1.17%; to `CC(C)(Oc1ccc(-c2ccco2)cc1)C(=O)O`, 0.31%.
Still for that read-out and setting: under `Cc1cc(S(=O)(=O)N2CCN(Cc3ccccc3)CC2)c(C)s1` stands 1.35%; under `c1ccc(CSc2nnc(-c3ccncc3)o2)cc1`, 0.73%.
Still for that read-out and setting: under `CC(=O)c1cccc(NC(=O)c2cnn3ccccc23)c1` stands 1.73%; under `CCOCCCNC(=O)Cn1cc2c(n1)CCCC2`, 1.91%.
Turning to `Cc1nn(-c2ccccc2)c2sc(C(=O)n3cccn3)cc12`, the inhibition was 2.99%.
Still for that read-out and setting: under `COc1ccccc1N1C(=O)N(C(C)=O)C2C1Nc1ccccc1N2C` (stereo not given) stands 1.71%.
For the compound `COCCOC(=O)C1=C(C)NC2=C(C(=O)CC(C)(C)C2)C1c1ccc2c(c1)OCO2` (stereo not given), the inhibition was 0.175%.
On the same count and under the same terms, to `CC(C)NS(=O)(=O)c1ccc(NC(=O)c2cccnc2)cc1` belongs 1.95%; to `CCCCCn1c(NCc2ccco2)nc2ccccc21`, 1.6%.
Consider `O=C(Cn1cnc2c(cnn2-c2ccccc2)c1=O)NC1CCCC1`, for which the inhibition was 1.77%.
On to `Nc1cc(-c2cccc(F)c2)nn1S(=O)(=O)c1cccc2nsnc12`, for which the inhibition was 2.71%.
The same measure, in the same setting: to `COc1ccc(C/C(O)=C(\C#N)c2nc3ccccc3[nH]2)cc1OC` belongs 0.175%; to `O=C(NCCN1C(=O)C2C3C=CC(C3)C2C1=O)Nc1cccnc1` (stereo not given), 0.445%.
The same measure, in the same setting: under `CN(C)C(=O)c1nnc(Cc2ccc(Cl)cc2)o1` stands 0.31%; under `C=CCOC(=O)C1CC=CCC1C(=O)Oc1ccc(F)cc1F` (stereo not given), 2.56%.
On the same count and under the same terms, to `Cc1nnc(SCC(=O)N2CCOCC2)n1C` belongs 2.25%; to `Cc1cc(NCc2ccc3c(c2)OCO3)n2nc(C)nc2n1`, 0.44%; to `Cc1ccc(-c2nn3c(C)nnc3s2)cc1NC(=O)c1ccco1`, 2.53%.
For `CN1CCCN(Cc2ccccc2C(F)(F)F)CC1`, the inhibition was 1.25%.
Turning to `CCOc1ccccc1N1CCN(C(=O)c2cc(C)oc2C)CC1`, the inhibition was 0.04%.
The same measure, in the same setting: under `CC(CCc1ccco1)NC(=O)Cn1nc(Cc2ccncc2)c2ccccc2c1=O` (stereo not given) stands 2.26%.
`CNC(=O)c1ccsc1NC(=O)c1ccc(Cl)s1`: the inhibition is 1.08%.
On the same count and under the same terms, to `O=C(O)c1ccc(CSc2nnc(-c3ccco3)o2)cc1` belongs 0.595%.
On the same count and under the same terms, under `CCN1C(=O)CSc2ccc(C(=O)OC)cc21` stands 1.39%; under `CCOc1ccc(Oc2nc(NCC(C)C)nc(OC)n2)nn1`, 2.14%.

The next experiment in a line: RAM signaling pathway blockade in yeast – S. cerevisiae, Pdr1DBD-CYC8 efflux-inhibited sensitized strain, primary screen (AID 1298).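 Note: 0% = DMSO untreated cells without growth and 100% = 10 µM 1-NA-PP1 full growth; higher means more yeast growth rescued from 5-FOA killing.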 Conditions: S. cerevisiae cbk1-as DSE1-URA3 strain, 5-FOA growth OD615, 2 d; at 50 µM; stronger effect = higher value.
In the case of `O=C(CSc1ccc2nnc(-c3ccc(F)cc3)n2n1)N1CCOCC1`, the RAM network inhibition is 0.47%.
On the same count and under the same terms, under `COC(=O)CN1C(=O)COc2ccc(Cl)cc21` stands 2.29%; under `CCOC(=O)C1CCCN(C(=O)Cn2sc3nc(C)cc(C)c3c2=O)C1` (stereo not given), 2.71%; under `O=C(NCc1cccs1)c1cnc2sccn2c1=O`, 0.36%.
Turning to `COC(=O)c1cn(NC(=O)c2ccncc2)c(=O)c2ccccc12`, the RAM network inhibition was 2.53%.
The same measure, in the same setting: to `Cc1ccccc1C(=O)Nc1ccccc1` belongs 0.56%.
For `CC(Oc1ccccc1F)C(=O)NCCN1CCCCC1` (stereo not given), the RAM network inhibition was 3.01%.
In the case of `O=C(Cn1cc2c(n1)CCCCC2)NC1CCCCCC1`, the RAM network inhibition was 0.21%.
Turning to `COc1ccccc1OCCC(=O)OCC(=O)NC(=O)NC(C)(C)C`, the RAM network inhibition is 0.79%.
On the same count and under the same terms, to `COc1ccc(OC)c(NC(=O)C2CCCN2C(=O)C2CCC(C)CC2)c1` (stereo not given) belongs -0.32%.
For `Cc1ccc2oc(=O)c3cnn(CC(=O)NC4CCCCC4C)c3c2c1` (stereo not given), the RAM network inhibition is 0.7%.
Still for that read-out and setting: under `O=C(Nc1nc(-c2ccccn2)cs1)C1COc2ccccc2O1` (stereo not given) stands -2.19%; under `O=C(Nc1ccc(Cl)cc1)C1CC2CCCC(C1)C2=O` (stereo not given), 4.61%.
In the case of `O=C(NCc1ccc2c(c1)OCO2)c1cnc2n(c1=O)CCS2`, the RAM network inhibition was 1.93%.
On the same count and under the same terms, to `CC(C)(Oc1ccc(-c2ccco2)cc1)C(=O)O` belongs 1.07%; to `Cc1cc(S(=O)(=O)N2CCN(Cc3ccccc3)CC2)c(C)s1`, 4.48%; to `c1ccc(CSc2nnc(-c3ccncc3)o2)cc1`, 1.96%.
The same measure, in the same setting: to `CC(=O)c1cccc(NC(=O)c2cnn3ccccc23)c1` belongs 4.75%; to `CCOCCCNC(=O)Cn1cc2c(n1)CCCC2`, 1.03%.
Still for that read-out and setting: under `Cc1nn(-c2ccccc2)c2sc(C(=O)n3cccn3)cc12` stands 8.3%.
With `COc1ccccc1N1C(=O)N(C(C)=O)C2C1Nc1ccccc1N2C` (stereo not given), the RAM network inhibition was 4.65%.
Same read-out and setting: under `COCCOC(=O)C1=C(C)NC2=C(C(=O)CC(C)(C)C2)C1c1ccc2c(c1)OCO2` (stereo not given) stands 2.6%; under `CC(C)NS(=O)(=O)c1ccc(NC(=O)c2cccnc2)cc1`, 1.31%; under `CCCCCn1c(NCc2ccco2)nc2ccccc21`, 1.9%.
Same read-out and setting: to `O=C(Cn1cnc2c(cnn2-c2ccccc2)c1=O)NC1CCCC1` belongs 2.38%.
Same read-out and setting: to `Nc1cc(-c2cccc(F)c2)nn1S(=O)(=O)c1cccc2nsnc12` belongs 0.98%.
With `COc1ccc(C/C(O)=C(\C#N)c2nc3ccccc3[nH]2)cc1OC`, the RAM network inhibition is 3.13%.
For the compound `O=C(NCCN1C(=O)C2C3C=CC(C3)C2C1=O)Nc1cccnc1` (stereo not given), the RAM network inhibition is 1.17%.
Consider `CN(C)C(=O)c1nnc(Cc2ccc(Cl)cc2)o1`, for which the RAM network inhibition is 7.05%.
Same read-out and setting: to `C=CCOC(=O)C1CC=CCC1C(=O)Oc1ccc(F)cc1F` (stereo not given) belongs 1.82%; to `Cc1nnc(SCC(=O)N2CCOCC2)n1C`, 2.02%; to `Cc1cc(NCc2ccc3c(c2)OCO3)n2nc(C)nc2n1`, -0.15%.
On the same count and under the same terms, under `Cc1ccc(-c2nn3c(C)nnc3s2)cc1NC(=O)c1ccco1` stands 1.06%.
On the same count and under the same terms, under `CN1CCCN(Cc2ccccc2C(F)(F)F)CC1` stands 1.53%; under `CCOc1ccccc1N1CCN(C(=O)c2cc(C)oc2C)CC1`, 0.7%.
For the compound `CC(CCc1ccco1)NC(=O)Cn1nc(Cc2ccncc2)c2ccccc2c1=O` (stereo not given), the RAM network inhibition is 1.95%.
On the same count and under the same terms, under `CNC(=O)c1ccsc1NC(=O)c1ccc(Cl)s1` stands 2.36%; under `O=C(O)c1ccc(CSc2nnc(-c3ccco3)o2)cc1`, 3.22%; under `CCN1C(=O)CSc2ccc(C(=O)OC)cc21`, -0.69%.
On to `CCOc1ccc(Oc2nc(NCC(C)C)nc(OC)n2)nn1`, for which the RAM network inhibition was -1.03%.
